The text below walks through data of the supplement of paper PMC3842684.

For one assay, the system named is P. falciparum NF54-pfs16-GFP early (I-III) stage gametocytes. Put plainly: relative % inhibition of viable gametocyte number; higher = more gametocytocidal. Conditions: 0.5 µM; stage: early (I-III) gametocyte; incubation 72 h. The method, boiled down: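 Viable gametocytes were counted by confocal imaging as elongated GFP objects carrying MitoTracker Red signal above a cut-off, after 72 h of compound exposure (5 or 0.5 µM) at 37°C in 5% CO2 and 5% O2 and overnight staining. The NF54 pfs16-GFP gametocytes had been magnet-isolated at early (I/IIa, day 2) or late (day 8) stage and plated at 10% parasitaemia, 0.1% haematocrit in 384-well poly-D-lysine imaging plates. Relative inhibition was normalised to vehicle and positive-control wells within each plate.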
Take `CCOc1ccc(Nc2ccnc3cc(Cl)ccc23)cc1`: the relative % inhibition is -5.49%.
In the case of `c1ccc2c(NCCc3c[nH]c4ccccc34)c3ccccc3nc2c1`, the relative % inhibition was found to be 37.7%.
Same read-out and setting: next, `CCOC(=O)C1=C(C)N=c2sc(=Cc3cc(Cl)ccc3O)c(=O)n2C1c1ccc(OC)cc1` (stereo unspecified): 105%; `Cc1cc(Nc2ccc(Cl)cc2)n2nc(C(F)(F)F)nc2n1`: 4.02%.
For `CC1CC2=C(CC1CNCCCN(C)C)C(C)(C)CCC2` (stereo unspecified), the relative % inhibition came to 33.8%.
Still for that read-out and setting: next, `O=C(CSc1ccc2nnc(-c3cccc(F)c3)n2n1)Nc1ccc2c(c1)OCO2`: 10.3%; `COc1ccc(-c2nc3cc(Cc4ccc5[nH]c(-c6ccc(OC)cc6)nc5c4)ccc3[nH]2)cc1`: 48.1%.
Same read-out and setting: next, `CC(C)(C)CC(C)(C)NCC(O)COc1ccc2c(c1)CCC2` (stereo unspecified): -11.4%; `Cc1ccc(Nc2nc(N)c3ccccc3n2)cc1Cl`: -26.6%; `COc1ccc(CCn2c(=N)c(C(=O)NCc3cccnc3)cc3c(=O)n4cccc(C)c4nc32)cc1`: 45.1%.
`CN1CCN(c2ccc(Nc3c4ccccc4nc4ccccc34)cc2)CC1`: the relative % inhibition stood at 100%.
As for `CC(C)(C)c1ccc(C(=O)Nc2nc3ccccc3s2)cc1`, the relative % inhibition was found to be 0.793%.
In the case of `Oc1c2c(nc3ccccc13)CCCC2`, the relative % inhibition amounted to 9.29%.
Regarding `CCOC(=O)c1ccc2nc(-c3ccccc3)cc(O)c2c1`, the relative % inhibition was 2.53%.
On the same count and under the same terms, as for `Cc1cc(Nc2ccc(C)c(Cl)c2)n2nc(C(F)(F)F)nc2n1`, the figure is -5.05%.
As to `COc1ccc(-c2nonc2NC(=O)c2cccc(C)c2)cc1OC`, the relative % inhibition was 15.3%.
In the case of `COc1cc(OC)cc(N2C(=O)N(Cc3ccc(C(C)(C)C)cc3)c3ccccc3S2(=O)=O)c1`, the relative % inhibition worked out at 10%.
The same measure, in the same setting: as for `O=C(NC1CCCC1)c1ccc(N2CCC(NCc3cccc(C(F)(F)F)c3)CC2)cc1`, the figure is 2.61%.
Regarding `O=C(Nc1ccc(CN2CCOCC2)cc1)c1ccc(-c2ccc(Br)cc2)o1`, the relative % inhibition is 16.2%.
Same read-out and setting: as for `CN(C)c1ccc(N=Cc2ccc(N3CCOCC3)cc2)cc1`, the figure is 2.5%.
Still for that read-out and setting: next, `CCOc1cc2c(cc1OCC)C(c1cc(OC)c(O)cc1Cl)NCC2` (stereo unspecified): 22.5%; `COc1cc(C(=O)Nc2nc3c(cc4c5c(cccc53)CC4)s2)cc(OC)c1OC`: 5.49%.
Same read-out and setting: as for `O=C(NC1CCN(Cc2ccccc2)CC1)c1cc(-c2ccncc2)nc2ccc(Cl)cc12`, the figure is 17.7%; as for `CCOC(=O)C1(Cc2ccccc2)CCN(Cc2cccc(OC)c2O)CC1`, 14.7%.
For `Cc1ccc(Nc2nc(-c3ccccn3)cs2)cc1`, the relative % inhibition came to 69.6%.
Take `COc1ccccc1N1C(=N)SC(=Cc2ccc(OCc3ccccc3F)cc2)C1=O`: the relative % inhibition is 2.18%.
Same read-out and setting: as for `CCN(CC)CCNc1ccnc2cc(Cl)ccc12`, the figure is -1.61%; as for `COc1cc(C(=O)Nc2ccc(-c3nc4ccccc4[nH]3)cc2)cc(OC)c1OC`, 22.1%; as for `COc1ccc(Nc2nc(NN=Cc3ccc(O)cc3)nc(Nc3ccc([N+](=O)[O-])cc3)n2)cc1`, -0.568%.
Same read-out and setting: as for `O=C(NC1CCN(Cc2ccccc2)CC1)c1cc(-c2cccnc2)nc2ccc(Cl)cc12`, the figure is 3.2%; as for `CC1=C(CC(=O)c2cccc([N+](=O)[O-])c2)C(=O)c2ccccc2C1=O`, 48%; as for `CCCc1c(C)nc2ccccc2c1O`, -8.06%.
The same measure, in the same setting: next, `O=c1nc(C=Cc2ccc(Br)cc2)oc2ccccc12`: 10.7%.
Take `FC(F)(F)c1ccc(Nc2nnnc3ccccc23)cc1`: the relative % inhibition came out at 7.13%.
Consider `COc1ccc(C2N(C)c3ccccc3N2C)cc1`, for which the relative % inhibition is 24.6%.
Take `Cc1ccccc1OCCSc1nc2ccc(NC(=O)c3ccccc3)cc2s1`: the relative % inhibition was 24.2%.
Regarding `CN1c2ccccc2N(C)C1c1ccc2c(c1)OCO2`, the relative % inhibition worked out at 0.225%.
Consider `CCn1c(CN2CCN(Cc3ccccc3)CC2)nc2cc(NC(=O)c3cccs3)ccc21`, for which the relative % inhibition is -11.6%.

Staying with this assay, now noted: 5 µM; stage: early (I-III) gametocyte; incubation 72 h.
Turning to `CCOc1ccc(Nc2ccnc3cc(Cl)ccc23)cc1`, the relative % inhibition is -2.53%.
On to `c1ccc2c(NCCc3c[nH]c4ccccc34)c3ccccc3nc2c1`, for which the relative % inhibition is 89.1%.
Still for that read-out and setting: as for `CCOC(=O)C1=C(C)N=c2sc(=Cc3cc(Cl)ccc3O)c(=O)n2C1c1ccc(OC)cc1` (stereo unspecified), the figure is 108%; as for `Cc1cc(Nc2ccc(Cl)cc2)n2nc(C(F)(F)F)nc2n1`, -6.02%; as for `CC1CC2=C(CC1CNCCCN(C)C)C(C)(C)CCC2` (stereo unspecified), 97.1%.
On the same count and under the same terms, as for `O=C(CSc1ccc2nnc(-c3cccc(F)c3)n2n1)Nc1ccc2c(c1)OCO2`, the figure is 1.63%; as for `COc1ccc(-c2nc3cc(Cc4ccc5[nH]c(-c6ccc(OC)cc6)nc5c4)ccc3[nH]2)cc1`, 100%; as for `CC(C)(C)CC(C)(C)NCC(O)COc1ccc2c(c1)CCC2` (stereo unspecified), 78.8%.
With `Cc1ccc(Nc2nc(N)c3ccccc3n2)cc1Cl`, the relative % inhibition is 24.5%.
On to `COc1ccc(CCn2c(=N)c(C(=O)NCc3cccnc3)cc3c(=O)n4cccc(C)c4nc32)cc1`, for which the relative % inhibition worked out at 70.9%.
On the same count and under the same terms, next, `CN1CCN(c2ccc(Nc3c4ccccc4nc4ccccc34)cc2)CC1`: 101%; `CC(C)(C)c1ccc(C(=O)Nc2nc3ccccc3s2)cc1`: 31%; `Oc1c2c(nc3ccccc13)CCCC2`: -7.51%.
As for `CCOC(=O)c1ccc2nc(-c3ccccc3)cc(O)c2c1`, the relative % inhibition was 2.35%.
The same measure, in the same setting: as for `Cc1cc(Nc2ccc(C)c(Cl)c2)n2nc(C(F)(F)F)nc2n1`, the figure is -8.28%; as for `COc1ccc(-c2nonc2NC(=O)c2cccc(C)c2)cc1OC`, 39.2%.
`COc1cc(OC)cc(N2C(=O)N(Cc3ccc(C(C)(C)C)cc3)c3ccccc3S2(=O)=O)c1`: the relative % inhibition stood at 6.11%.
On to `O=C(NC1CCCC1)c1ccc(N2CCC(NCc3cccc(C(F)(F)F)c3)CC2)cc1`, for which the relative % inhibition is 22.8%.
The same measure, in the same setting: next, `O=C(Nc1ccc(CN2CCOCC2)cc1)c1ccc(-c2ccc(Br)cc2)o1`: -18%.
The same measure, in the same setting: next, `CN(C)c1ccc(N=Cc2ccc(N3CCOCC3)cc2)cc1`: 48.6%; `CCOc1cc2c(cc1OCC)C(c1cc(OC)c(O)cc1Cl)NCC2` (stereo unspecified): 100%.
As to `COc1cc(C(=O)Nc2nc3c(cc4c5c(cccc53)CC4)s2)cc(OC)c1OC`, the relative % inhibition amounted to 13.9%.
The same measure, in the same setting: as for `O=C(NC1CCN(Cc2ccccc2)CC1)c1cc(-c2ccncc2)nc2ccc(Cl)cc12`, the figure is 64.3%; as for `CCOC(=O)C1(Cc2ccccc2)CCN(Cc2cccc(OC)c2O)CC1`, 52.6%.
Still for that read-out and setting: next, `Cc1ccc(Nc2nc(-c3ccccn3)cs2)cc1`: 93.5%.
Same read-out and setting: next, `COc1ccccc1N1C(=N)SC(=Cc2ccc(OCc3ccccc3F)cc2)C1=O`: 25.8%.
As for `CCN(CC)CCNc1ccnc2cc(Cl)ccc12`, the relative % inhibition was found to be 100%.
Still for that read-out and setting: next, `COc1cc(C(=O)Nc2ccc(-c3nc4ccccc4[nH]3)cc2)cc(OC)c1OC`: 42.1%; `COc1ccc(Nc2nc(NN=Cc3ccc(O)cc3)nc(Nc3ccc([N+](=O)[O-])cc3)n2)cc1`: 101%.
Same read-out and setting: as for `O=C(NC1CCN(Cc2ccccc2)CC1)c1cc(-c2cccnc2)nc2ccc(Cl)cc12`, the figure is 46.2%.
On the same count and under the same terms, as for `CC1=C(CC(=O)c2cccc([N+](=O)[O-])c2)C(=O)c2ccccc2C1=O`, the figure is 60%; as for `CCCc1c(C)nc2ccccc2c1O`, 15.7%.
For `O=c1nc(C=Cc2ccc(Br)cc2)oc2ccccc12`, the relative % inhibition is -18.8%.
The same measure, in the same setting: next, `FC(F)(F)c1ccc(Nc2nnnc3ccccc23)cc1`: 2.85%; `COc1ccc(C2N(C)c3ccccc3N2C)cc1`: 30.9%; `Cc1ccccc1OCCSc1nc2ccc(NC(=O)c3ccccc3)cc2s1`: 20.2%.
Still for that read-out and setting: as for `CN1c2ccccc2N(C)C1c1ccc2c(c1)OCO2`, the figure is -13.6%.
Still for that read-out and setting: next, `CCn1c(CN2CCN(Cc3ccccc3)CC2)nc2cc(NC(=O)c3cccs3)ccc21`: 9.85%.
